Data reported in PMC4336329 (PLoS ONE, 2015).
The campaign covered roughly 310,000 compounds. About 14,000 (4.5%) showed an effect of 50% or more. Effects have a minus sign here. Only a selection was taken, and strong results are over-represented in it overall.

target: human ether-à-go-go-related gene (hERG) potassium channel (human, UniProt Q12809); assay: primary screen, population patch clamp on CHO cells stably expressing hERG; higher = less effect of the substance
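Note: peak tail current of the secondary pulse compared with the same well before compound.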

Sequence of human ether-à-go-go-related gene (hERG) potassium channel (Q12809 whole entry, looked up): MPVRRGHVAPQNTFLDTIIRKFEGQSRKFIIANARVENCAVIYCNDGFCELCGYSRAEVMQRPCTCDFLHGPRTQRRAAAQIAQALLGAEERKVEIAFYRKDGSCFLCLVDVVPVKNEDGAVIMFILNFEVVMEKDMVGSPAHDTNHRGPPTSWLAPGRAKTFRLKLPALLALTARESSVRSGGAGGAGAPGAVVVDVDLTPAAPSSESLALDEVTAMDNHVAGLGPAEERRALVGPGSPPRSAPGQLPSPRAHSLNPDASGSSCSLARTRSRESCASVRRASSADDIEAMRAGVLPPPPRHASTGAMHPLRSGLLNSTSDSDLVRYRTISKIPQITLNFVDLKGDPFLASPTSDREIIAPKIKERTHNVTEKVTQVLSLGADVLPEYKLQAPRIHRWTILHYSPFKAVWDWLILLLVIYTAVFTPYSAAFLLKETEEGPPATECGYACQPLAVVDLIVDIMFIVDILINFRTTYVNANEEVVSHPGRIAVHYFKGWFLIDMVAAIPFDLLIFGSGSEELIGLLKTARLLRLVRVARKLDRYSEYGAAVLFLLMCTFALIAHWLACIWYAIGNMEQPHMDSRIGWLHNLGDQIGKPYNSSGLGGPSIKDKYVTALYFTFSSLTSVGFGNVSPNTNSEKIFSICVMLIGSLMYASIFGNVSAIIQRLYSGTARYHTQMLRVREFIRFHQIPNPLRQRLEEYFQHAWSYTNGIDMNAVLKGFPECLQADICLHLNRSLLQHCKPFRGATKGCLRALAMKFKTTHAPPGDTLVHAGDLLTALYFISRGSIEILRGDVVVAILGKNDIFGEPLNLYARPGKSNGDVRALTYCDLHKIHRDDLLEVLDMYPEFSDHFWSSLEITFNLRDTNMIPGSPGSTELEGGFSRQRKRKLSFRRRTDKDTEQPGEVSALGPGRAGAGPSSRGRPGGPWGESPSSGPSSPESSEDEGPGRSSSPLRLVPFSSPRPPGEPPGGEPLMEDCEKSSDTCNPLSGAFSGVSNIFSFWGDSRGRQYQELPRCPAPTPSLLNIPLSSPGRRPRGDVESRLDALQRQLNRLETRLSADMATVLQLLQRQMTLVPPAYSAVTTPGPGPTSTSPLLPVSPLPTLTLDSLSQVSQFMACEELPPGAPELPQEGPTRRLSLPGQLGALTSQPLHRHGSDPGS

Row | Compound | hERG current change (%, negative = inhibition) at 10uM [%]
1 | O=C1CSC(c2ccccn2)N1c1ccc(F)cc1F (stereo not drawn) | -0.569
2 | CCOC(=O)C1(CCOc2ccccc2)CCN(Cc2ccc(OC)c(COC)c2)CC1 | -80.2
3 | CCN(CC)CCNC(=O)c1ccc(NC(=O)c2cc(-c3ccco3)nc3ccccc23)cc1 | -30.2
4 | CCCCc1c(O)nc(SCC(=O)NCCc2ccc(OC)c(OC)c2)[nH]c1=O | -0.0252
5 | COc1ccc(CNC(=O)C2CCN(S(=O)(=O)c3cccc4nonc34)CC2)cc1 | -0.634
6 | CCN(CC)CCCNc1cc(C(F)(F)F)c(C#N)c2nc3ccccc3n12 | -18.4
7 | CC(Oc1ccc2oc(-c3ccccc3)c(C(=O)O)c2c1)C(=O)O (stereo not drawn) | 14.7
8 | CN1CCN(c2ccc(NC(=O)c3ccc(Cl)cc3)cn2)CC1 | -53.1
9 | CCSc1ccc2nnc(-c3ccc(F)cc3)n2n1 | -55.6
10 | C=CCOc1ccccc1C1C2=C(CC(C)(C)CC2=O)Nc2c1c(=O)n(C)c(=O)n2C (stereo not drawn) | -3.8
11 | COc1ccccc1N1CCN(CC(=O)Nc2ccc(CN3CCCCC3)cc2)CC1.Cl | -11.5
12 | Cc1ccc(NC2=NCC(=O)N2C2CCCC2)cc1.Cl | 14.7
13 | CCOC(=O)Nc1ccc2c(c1)N(C(=O)CCN1CCN(C)CC1)c1ccccc1S2.Cl | -15.2
14 | CCn1cc(C(=O)NCc2ccco2)c(=O)c2cc(S(=O)(=O)N3CCCC3)ccc21 | -4.37
15 | O=C(c1ccc2c(c1)OCO2)N1CCN(c2cccc(C(F)(F)F)c2)CC1 | -53.8
16 | O=C1CSC(c2ccc(Cl)c(Cl)c2)N1c1nccs1 (stereo not drawn) | -1.93
17 | CCCSc1nc2c(c(=O)[nH]c(=O)n2C)n1Cc1ccccc1 | -17.4
18 | O=C(COC(=O)c1cccc(Br)c1)Nc1cccc2c1C(=O)c1ccccc1C2=O | 4.56
19 | Cc1cccn2c(=O)c3cc(C(N)=S)c(=N)n(CCCOC(C)C)c3nc12 | -78.2
20 | O=C(Nc1ccc(F)c([N+](=O)[O-])c1)C1CC(=O)N(Cc2ccccc2)C1 (stereo not drawn) | -34.4
21 | CCN1CCN(C(c2cccs2)C(C)NC(=O)NC2CCCCC2)CC1 (stereo not drawn) | -45.5
22 | CNC(=S)Nc1cc(C(=O)N2CCCC2)ccc1N1CCCC1 | 28.1
23 | C=CCn1c(CCNC(=O)c2cccs2)nnc1SCC(=O)Nc1cccc(Cl)c1C | -57.6

Row | Compound | hERG current change (%, negative = inhibition) at 10uM [%]
24 | CCOC(=O)c1c(CN2CCN(c3ccccc3)CC2)oc2cc(Br)c(O)cc12.Cl | 14.3
25 | COc1ccc(NC(=S)N2CCN(C/C=C/c3ccccc3)CC2)cc1 | -24.1
26 | COc1cc(-c2noc(C)c2-c2ccc3[nH]ccc3c2)cc(OC)c1OC | 8.02
27 | CCOc1cc(S(=O)(=O)NCC2OCCc3ccccc32)c(OCC)cc1-n1cnnn1 (stereo not drawn) | -21.5
28 | CCn1c(CCNC(=O)c2ccc(OC)cc2)nnc1SCc1ccc(Cl)c(Cl)c1 | -61.8
29 | CN(CC(=O)Nc1cccnc1)S(=O)(=O)c1ccc(Br)cc1 | -21.3
30 | O=C(/C=C/c1ccccc1)NC(=O)c1ccccc1O | 9.95
31 | O=C(CCS(=O)(=O)c1ccc(F)cc1)N1CCN(c2ccccc2)CC1 | -23.2
32 | Fc1cccc(F)c1CN1CCN(c2ncccn2)CC1 | 15.5
33 | COc1cc(/C=N/Nc2ccc(Cl)c(C(=O)O)c2)ccc1OCC(=O)N1C(C)CCCC1C (stereo not drawn) | 16.5
34 | COc1ccc(CNCCc2ccc(Cl)cc2)c(OC)c1OC.O=C(O)C(=O)O | -51.6
35 | CCN1C(=O)/C(=C/c2ccc(OC)c(OC)c2)N=C1SCC(=O)NCc1ccco1 | -15.1
36 | CSCC(=O)NC1CCCN(C2Cc3ccccc3C2)C1 (stereo not drawn) | -5.38
37 | COC(=O)C1=C(C(=O)OC)[C@@H]2N(Cc3ccccc3)c3ccccc3[C@@]23C[C@@H](C(=O)OC)N(C(=O)NC2CCCCC2)C3=N1 | -12.1
38 | O=Cc1ccc2oc3nc4n(c(=O)c3c(=O)c2c1)CCCS4 | -35.7
39 | COCC(=O)Nc1sc2c(c1C(=O)OC)CCCC2 | -11.7
40 | CCOC(=O)c1c(C)n(-c2ccccc2)c2ccc(OCCN(C)C)cc12 | -10.6
41 | O=C(NC1CCCCC1)C(c1cccs1)N(CCCN1CCOCC1)C(=O)c1ccc(-c2ccccc2)[nH]1 (stereo not drawn) | -66.5
42 | O=C(O)c1ccc(NC(CSCc2ccc(F)cc2)C(=O)O)c([N+](=O)[O-])c1 (stereo not drawn) | 2.41
43 | Cn1c(Sc2ccc(C(F)(F)F)cc2[N+](=O)[O-])nnc1-c1ccccc1 | -62.8
44 | Cc1ccc(-n2nnc3ccccc3c2=O)cc1C | -2.63
45 | CN1CCN(C(=O)C(C(=O)c2ccc(F)cc2)n2ccccc2=O)CC1 (stereo not drawn) | -1.24
